Screening data (PubChem)
In the library only some 4.6% were active in any assay of this set; here they are far more common.
HSF-1 act: increases HSF-1 driven luciferase reporter signal. NIH3T3-HGL HSF-1 luciferase reporter, MG132, 8 h; 100% = twice DMSO control signal. activation, % at 9 µM. actives 1.7% (n = 300,000). AID 504408;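 active = mean replicate activation of at least 50% with a set share of replicates each reaching 50%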;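 also: 0% = median of the neutral control wells and 100% = twice that signal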
FXN GAA850 act: increases GAA850 frataxin promoter reporter activity. HEK293 lucGAA850 FXN promoter luciferase reporter, 24 h; percent of 10 µM SAHA response. activation, % at 6 µM. actives 0.56% (n = 360,000). AID 540364;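 active = activation above the average of all compounds screened plus 3 SD, cutoff fixed separately per campaign, cut at about 7.5% in these data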;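 also: 0% = DMSO wells and 100% = 10 µM SAHA wells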
AHR activator: activators of human aryl hydrocarbon receptor; AHR-responsive luciferase reporter cells, luminescence; activation, % at 5 µM; actives 2.5% (n = 320,000); AID 2796; in the data active = activation above about 47%;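 also: 0% = vehicle wells and 100% = reference agonist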
Target sequence (P35869 whole entry, looked up): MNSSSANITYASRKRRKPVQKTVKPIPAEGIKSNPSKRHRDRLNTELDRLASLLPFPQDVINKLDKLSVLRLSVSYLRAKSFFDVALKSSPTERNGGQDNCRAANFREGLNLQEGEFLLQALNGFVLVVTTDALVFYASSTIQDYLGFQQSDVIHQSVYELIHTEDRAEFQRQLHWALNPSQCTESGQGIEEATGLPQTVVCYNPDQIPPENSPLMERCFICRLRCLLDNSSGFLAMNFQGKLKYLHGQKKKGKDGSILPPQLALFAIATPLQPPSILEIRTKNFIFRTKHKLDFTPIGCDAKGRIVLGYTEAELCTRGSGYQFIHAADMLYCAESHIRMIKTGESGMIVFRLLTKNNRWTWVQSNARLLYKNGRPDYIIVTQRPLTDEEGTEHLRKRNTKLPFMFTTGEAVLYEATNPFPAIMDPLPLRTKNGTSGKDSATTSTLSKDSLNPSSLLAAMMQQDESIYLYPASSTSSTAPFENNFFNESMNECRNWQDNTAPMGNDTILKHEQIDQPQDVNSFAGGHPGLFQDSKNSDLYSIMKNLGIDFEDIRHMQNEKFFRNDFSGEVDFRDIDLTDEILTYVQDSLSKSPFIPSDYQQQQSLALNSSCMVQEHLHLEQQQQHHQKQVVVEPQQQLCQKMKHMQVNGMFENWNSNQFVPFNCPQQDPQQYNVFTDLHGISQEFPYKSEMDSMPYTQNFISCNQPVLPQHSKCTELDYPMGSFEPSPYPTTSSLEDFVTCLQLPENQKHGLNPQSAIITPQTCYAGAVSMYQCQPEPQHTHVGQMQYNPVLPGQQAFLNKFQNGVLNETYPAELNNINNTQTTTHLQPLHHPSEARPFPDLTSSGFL
HSF1 inhib: HSF1 inhibition; NIH3T3-HGL HSE-luciferase, MG132-induced, luminescence 8 h; active compounds read low; activity change, negative = inhibition, % at 7.5 µM (by protocol); actives 0.77% (n = 300,000); AID 2098;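 active = more than half of replicate wells show activity change below -50%, luminescence cut by over half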;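 also: luciferase reports HSF-1 transcriptional activity via heat shock element; 0% = median of DMSO wells and -100% = zero luminescence signal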
* hit, by the source's call; x = no result given.

SMILES	HSF-1 act	FXN GAA850 act	AHR activator	HSF1 inhib
Cc1sc2ncnc(NCCc3ccc(S(N)(=O)=O)cc3)c2c1C	-61	-1	-7	-51*
COc1ccc(CN(CC(=O)NCc2ccc(F)cc2)C(=O)CCC(=O)Nc2nccs2)cc1	20	-1	-1	1
CC(CCc1ccccc1)NC(=O)CN1CCc2ccccc2C1 (configuration not stated)	94*	3	0	51
COc1ccc(S(=O)(=O)Cc2ccc(C(=O)N3CCN(Cc4ccccc4)CC3)o2)cc1	3	0	-3	-1
Cc1snc(SCC(=O)c2ccc([N+](=O)[O-])cc2)c1C#N	x	4	x	x
O=C(Nc1ccccc1Oc1ccccc1)c1cc([N+](=O)[O-])ccc1Cl	21	-15	108*	12
COC(=O)C(C#N)C(=C1C(=O)CC(C)(C)CC1=O)c1ccc(O)cc1 (configuration not stated)	-6	-2	2	10
CCN(CC)C(=O)CSc1nnc2c3ccccc3n(C)c2n1	2	2	15	-9
C=CCn1c(C)cc(C(=O)CSc2nc3ccccc3[nH]2)c1C	-29	-6	-9	-22
CCn1c(O)c(/C=C2\C=NN=C2c2ccc(C)cc2)sc1=S	-1	2	-1	-6
CCCOc1ccc(OCCSc2ncccn2)cc1	72*	1	18	42
COc1ccccc1-c1cc(C(F)(F)F)nc(S(=O)(=O)CCCC(=O)O)n1	40	0	-1	31
N#C/C(=C\c1cn[nH]c1-c1ccc(Cl)cc1)C(=O)NC1CC1	-7	3	85*	6
COc1ccc(OC)c(NC(=O)CNC(c2ccccc2)c2ccccc2)c1	62*	-1	3	16
Cc1ccccc1Cn1nc(C)c(NC(=O)C2c3ccccc3Oc3ccccc32)c1C	70*	-1	-1	53
O=C(Nc1ccc2ccccc2c1)c1ccccc1F	56*	3	13	29
O=C(Nc1cccc2ncccc12)c1ccc(F)cc1	7	-1	33	-2
O=c1ccn(-c2cccc(C(F)(F)F)c2)nc1-c1ccn(-c2cccc(Cl)c2)n1	10	11*	0	0
Cc1nc(SCc2nc3ccccc3[nH]2)c2oc3ccccc3c2n1	33	3	11	3
O=[N+]([O-])c1ccc(O)c(/C=N\N=C2c3ccccc3-c3ccccc32)c1	-13	3	47*	-5
CCOc1ccc(C(=O)NCC(=O)Nc2ccc3c(c2)OCO3)cc1OCC	x	1	x	x
CCOc1ccccc1N(CC(=O)Nc1ccc2c(c1)OCO2)S(C)(=O)=O	18	1	69*	2
COc1ccc(-c2coc3cc(OC)cc(O)c3c2=O)cc1	56*	1	-8	21
Cc1ccc(CNC(=O)C2CCC(=O)N(Cc3cccc(F)c3)C2)s1 (configuration not stated)	x	0	x	x
CS(=O)c1ccccc1COC(=O)Nc1cccc(Cl)c1 (configuration not stated)	1	3	5	1
SMILES	HSF-1 act	FXN GAA850 act	AHR activator	HSF1 inhib
COC(=O)c1cc(OC)c(OC)cc1NC(=S)N1CCCC1	62*	0	5	26
Cc1cc(Nc2ccccc2Cl)n2nnnc2n1	-20	2	1	-7
CCc1nnc(NC(=O)CN2CCN(Cc3ccc(C)cc3)CC2)s1	-50	2	-2	-36
O=c1ccnc(SCn2nnc3ccccc3c2=O)[nH]1	-10	-5	6	3
CCOc1cc(C(=O)NCc2ccccc2)ccc1OCC(=O)N1CCOCC1	-80	1	1	-77*
O=C(CCCn1nnc2ccccc2c1=O)N[C@@H](Cc1ccccc1)C(=O)O	25	2	-1	6
CCOC(=O)c1c(NC(=O)CN2CCN(C(=O)c3ccco3)CC2)sc2c1CCCC2	14	2	-2	5
O=C(OCC(=O)N1CCCCCC1)c1ccc([N+](=O)[O-])cc1Cl	6	1	0	-4
COc1ccc(-c2c(C)nn(-c3ccccc3)c2NC(C)=O)cc1OC	1	0	-6	3
COc1ccc(NC(=O)c2cc(-c3ccccc3Cl)on2)cc1	42	2	56*	17
Cc1ccc(S(=O)(=O)n2c(=O)oc3ccccc32)cc1	80*	1	17	61
CCC(C)n1c(SCC(=O)NC(=O)Nc2ccc3c(c2)OCCO3)nc2ccccc2c1=O (configuration not stated)	54*	0	-1	24
COC(=O)c1ccc(COC(=O)CNC(=O)c2ccco2)cc1	1	0	0	-3
COc1cc(C(=O)Sc2ccc(Cl)cc2)cc(OC)c1OC	79*	0	1	60
COc1cccc(NC(=O)Nc2cccnc2)c1	4	-1	50*	1
O=C(Nc1ccc2nc3ccccc3nc2c1)c1ccccc1	81*	6	7	40
O=[N+]([O-])c1c(Nc2ccccn2)cc(Cl)c2nonc12	163*	2	0	98
CCOC(=O)CSc1nnc(CNc2cccc(Cl)c2)n1C	-1	1	3	-8
Cc1cc(C2(c3cc(C)c(NC(=O)CN4CCOCC4)c(C)c3)CCCCC2)cc(C)c1NC(=O)CN1CCOCC1	-66	x	-1	-57*
CC(=O)OCC(=O)NCC(=O)c1c[nH]c2ccccc12	-70	2	10	-61*
COc1ccc(-c2sc(Nc3ccccc3)n[n+]2-c2ccccc2)cc1Br	x	2	64*	x
COc1ccc2sc(-c3ccc(N(C)C)cc3)c(C#Cc3cncn3C)c2c1	x	1	71*	x
Cc1cccc(/C=C/C(=O)c2ccc(NC3=NCCCS3)cc2)c1	74*	0	-2	44
Cc1cccc(NC(=O)c2ccc(Cl)c(S(=O)(=O)N3CCCCCC3)c2)n1	x	1	2	x
O=C(c1ccc([N+](=O)[O-])cc1)n1nc(-c2ccccc2)nc1NCc1ccc(F)cc1	7	4	1	6
SMILES	HSF-1 act	FXN GAA850 act	AHR activator	HSF1 inhib
CCc1ccc(S(=O)(=O)/N=C2\C=C(Nc3ccc(C(=O)O)cc3)C(=O)c3ccccc32)cc1	-7	1	13	7
C=CCn1c(SCc2c(C)noc2C)nc2sc(C)c(C)c2c1=O	119*	-4	2	61
O=c1[nH]c(CSc2ccccn2)nc2c1oc1ccccc12	108*	-1	28	48
CCCN1C(=O)/C(=C/c2ccccc2OCc2ccc(C(=O)O)cc2)NC1=S	7	3	4	11
CCOC(=O)c1nc(NCc2cccnc2)c2ccccc2n1	7	0	3	-2
CCCOc1ccc(N2C(=O)CC(NCCNc3ccc(S(=O)(=O)CC)cc3)C2=O)cc1 (configuration not stated)	5	-1	2	-5
S=C(Nc1ccc(Oc2ccccc2)cc1)N1CCOCC1	-10	3	1	2
Cn1c(CCNC(=O)c2cccs2)nnc1SCC(=O)Nc1nc(-c2ccccc2)cs1	54*	2	1	11
CN(CC(=O)Nc1ccc(F)cc1)C(=O)COC(=O)c1cc(S(=O)(=O)N(C)C)ccc1N1CCCC1	-74	-1	-1	-68*
O=C(CSc1ccccc1)N1CCN(C(=O)c2ccco2)CC1	0	-1	2	0
